Experimental data: the supplement of paper PMC10849652
Targets with a hit are over-represented here; the source holds about 8,800 in all. About 0.5% of all pairs of compound and target were hits.

Columns and labels:
Experiment in all cases: log2 fold change, soluble protein after heating vs DMSO (PISA); higher = thermal stabilisation; K562 lysate, 10 uM; active = over 0.2 and 3.5 SD of the protein, either way, in both replicates (recomputed)
erlotinib = compound: C#Cc1cccc(Nc2ncnc3cc(OCCOC)c(OCCOC)cc23)c1 [erlotinib]
Outline: (§1)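 Thermal stability, expressed as log-two fold change relative to solvent controls, is given from duplicates. Crude K562 extract in PBS pH 7.4 with 1 mM MgCl2, at 1 mg/mL protein, was treated with 10 μM compound for 30 min and heated in aliquots for 3 min across 48°C-58°C. After pooling, adjustment to 0.5% NP-40 at 4°C and centrifugation at 21,000xg for 90 min, supernatant protein was measured by TMTpro 16plex LC-MS/MS with channel sums equalised.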

[1] = compound: C/C(=N\NC(=O)C1=CC(=CC=C1)S(=O)(=O)N2CCOCC2)/C3=C(C=CC(=C3)Cl)O
Outline: as §1

[2] = compound: C1=CC(=CC=C1C2=NC3=C(N2)C=C(C=C3)C(=O)N)OC4=CC=C(C=C4)Cl
Outline: as §1

[3] = compound: C1=CC2=C(C=CC(=C2)/C=C\3/C(=O)NC(=NCC4=CC=CS4)S3)N=C1
Outline: as §1

[4] = compound: C1=CC2=NC=CN=C2C=C1/C=C/3\C(=O)NC(=O)S3
Outline: as §1

[5] = compound: C1=CC=C(C=C1)C2=NC(=C(N2)C3=CC=NC=C3)C4=CC(=C(C=C4)Cl)O
Outline: as §1

[6] = compound: C1=CC=C2C(=C1)C3=NNC4=CC=CC(=C43)C2=O
Outline: as §1

[7] = compound: C1CCN(C1)C(=O)NC2=CC=CC(=C2)NC3=NC=C(C(=N3)NCCC4=CN=CN4)Br
Outline: as §1

[8] = compound: C1CN(CCC1(CC2=CC=C(C=C2)Cl)N)C3=NC=NC4=C3C=CN4
Outline: as §1

IRAK-1-4 Inhibitor I = compound: C1COCCN1CCN2C3=CC=CC=C3N=C2NC(=O)C4=CC(=CC=C4)[N+](=O)[O-] [IRAK-1-4 Inhibitor I]
Outline: as §1

ibrutinib = compound: C=CC(=O)N1CCC[C@@H](n2nc(-c3ccc(Oc4ccccc4)cc3)c3c(N)ncnc32)C1 [ibrutinib]
Outline: as §1

[9] = compound: CC(=O)c1cnc2ccc(-c3cc(Cl)c(O)c(Cl)c3)nc2c1N[C@H]1CC[C@H](CN(C)C)CC1
Outline: as §1

ralimetinib = compound: CC(C)(C)Cn1c(N)nc2ccc(-c3[nH]c(C(C)(C)C)nc3-c3ccc(F)cc3)nc21 [ralimetinib]
Outline: as §1

[10] = compound: CC(C)(O)CC(=O)NCCn1ccc2ncnc(Nc3ccc(Oc4cccc(C(F)(F)F)c4)c(Cl)c3)c21
Outline: as §1

[11] = compound: CC(C)C1=C2N=C(C=C(N2N=C1)NCC3=CC=CC=C3)NCCCCCCN
Outline: as §1

[12] = compound: CC1=C(C(CC(=O)N1)C2=CC=C(C=C2)C(F)(F)F)C(=O)NC3=C(C=C4C(=C3)C=NN4)F
Outline: as §1

[13] = compound: CC1=C(C2=C(C=C1)C(=O)C3=CC=CC=C3N2CCCN)C
Outline: as §1

[14] = compound: CC1=C(C=C(C=C1)NC(=O)C2=CC(=CC=C2)C(C)(C)C#N)NC3=CC4=C(C=C3)N=CN(C4=O)C
Outline: as §1

[15] = compound: CC1=C(C=C(C=C1)NC(=O)C2=CC(=CC=C2)N(C)C)NC(=O)C3=CC=C(C=C3)O
Outline: as §1

[16] = compound: CC1=CC=C(C=C1)SC2=C3C=C(SC3=CN=C2)C(=O)N
Outline: as §1

Measured: log2 fold change

PRKCSH isoform 2 (UniProt P14314)
Sequence of UniProt P14314 (P14314 whole entry, looked up): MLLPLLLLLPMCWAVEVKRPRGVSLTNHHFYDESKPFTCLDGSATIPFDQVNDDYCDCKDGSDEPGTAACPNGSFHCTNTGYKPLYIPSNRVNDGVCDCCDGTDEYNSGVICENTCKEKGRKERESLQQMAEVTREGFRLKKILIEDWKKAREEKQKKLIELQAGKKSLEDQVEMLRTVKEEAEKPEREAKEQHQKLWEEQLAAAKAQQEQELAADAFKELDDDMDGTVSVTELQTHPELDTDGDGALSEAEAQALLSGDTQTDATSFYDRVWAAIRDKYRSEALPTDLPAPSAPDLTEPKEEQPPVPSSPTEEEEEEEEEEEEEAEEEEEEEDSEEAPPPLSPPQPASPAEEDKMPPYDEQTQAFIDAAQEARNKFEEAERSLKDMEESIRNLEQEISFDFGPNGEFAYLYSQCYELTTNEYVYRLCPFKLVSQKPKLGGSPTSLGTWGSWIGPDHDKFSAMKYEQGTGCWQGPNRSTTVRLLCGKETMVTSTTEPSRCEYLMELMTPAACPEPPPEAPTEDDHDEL
inactive: erlotinib 0.038 | [1] -0.107 | [2] 0.084 | [3] 0.024 | [4] 0.001 | [5] -0.054 | [6] -0.011 | [7] -0.009 | [8] 0.015 | IRAK-1-4 Inhibitor I 0.001 | ibrutinib -0.125 | [9] 0.069 | ralimetinib 0.012 | [10] -0.142 | [11] -0.004 | [12] 0.04 | [13] -0.017 | [14] 0.131 | [15] 0.132 | [16] -0.045

PRKCB isoform 2 (UniProt P05771)
Sequence of UniProt P05771 (P05771 whole entry, looked up): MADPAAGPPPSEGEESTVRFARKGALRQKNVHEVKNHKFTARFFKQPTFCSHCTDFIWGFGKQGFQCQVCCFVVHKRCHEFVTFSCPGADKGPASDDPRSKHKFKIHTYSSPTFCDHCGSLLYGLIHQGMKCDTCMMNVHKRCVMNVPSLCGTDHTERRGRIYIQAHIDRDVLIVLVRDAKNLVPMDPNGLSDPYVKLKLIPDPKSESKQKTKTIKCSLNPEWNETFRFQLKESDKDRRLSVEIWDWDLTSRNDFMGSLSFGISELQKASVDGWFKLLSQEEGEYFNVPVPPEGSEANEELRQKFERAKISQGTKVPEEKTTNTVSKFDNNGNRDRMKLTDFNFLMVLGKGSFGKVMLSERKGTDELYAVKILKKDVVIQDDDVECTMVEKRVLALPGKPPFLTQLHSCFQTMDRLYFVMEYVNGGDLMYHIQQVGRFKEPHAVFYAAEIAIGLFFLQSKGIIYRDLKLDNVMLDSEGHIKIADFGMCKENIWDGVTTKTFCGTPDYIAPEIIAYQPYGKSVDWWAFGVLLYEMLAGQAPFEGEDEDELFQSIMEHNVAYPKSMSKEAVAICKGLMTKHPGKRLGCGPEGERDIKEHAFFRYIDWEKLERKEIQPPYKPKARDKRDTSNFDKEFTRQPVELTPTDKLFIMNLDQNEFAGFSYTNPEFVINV
active: [9] 0.548
inactive: erlotinib 0.053 | [1] -0.191 | [2] 0.07 | [3] -0.043 | [4] -0.004 | [5] -0.064 | [6] -0.12 | [7] -0.149 | [8] 0.019 | IRAK-1-4 Inhibitor I -0.02 | ibrutinib -0.017 | ralimetinib 0.02 | [10] 0 | [11] 0.013 | [12] 0.002 | [13] -0.055 | [14] 0.042 | [15] -0.009 | [16] -0.113

PRIMPOL (UniProt Q96LW4)
Sequence of UniProt Q96LW4 (Q96LW4 whole entry, looked up): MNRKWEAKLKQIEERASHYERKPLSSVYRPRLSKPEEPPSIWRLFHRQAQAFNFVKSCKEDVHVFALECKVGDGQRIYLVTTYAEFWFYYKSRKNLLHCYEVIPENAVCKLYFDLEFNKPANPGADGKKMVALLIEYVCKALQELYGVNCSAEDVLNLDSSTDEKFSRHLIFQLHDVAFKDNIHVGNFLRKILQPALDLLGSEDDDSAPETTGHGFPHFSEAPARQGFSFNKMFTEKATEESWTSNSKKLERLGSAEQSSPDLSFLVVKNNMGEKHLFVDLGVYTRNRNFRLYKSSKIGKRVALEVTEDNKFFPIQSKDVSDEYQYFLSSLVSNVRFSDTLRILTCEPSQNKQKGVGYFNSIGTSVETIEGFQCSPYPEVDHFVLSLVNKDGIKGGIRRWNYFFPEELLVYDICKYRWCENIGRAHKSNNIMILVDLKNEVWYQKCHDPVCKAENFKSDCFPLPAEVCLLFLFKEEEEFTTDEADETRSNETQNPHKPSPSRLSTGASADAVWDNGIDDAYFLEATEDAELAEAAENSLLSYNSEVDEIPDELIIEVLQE
inactive: erlotinib -0.063 | [1] 0.007 | [2] -0.02 | [3] -0.025 | [4] 0.076 | [5] -0.013 | [6] 0.019 | [7] 0.009 | [8] -0.046 | IRAK-1-4 Inhibitor I 0.059 | ibrutinib 0.062 | ralimetinib 0.055 | [10] -0.027 | [11] 0.048 | [12] -0.055 | [13] -0.034 | [14] 0.078 | [15] 0.049

PLA2G4B isoform 6 (UniProt P0C869)
Sequence of UniProt P0C869 (P0C869 whole entry, looked up): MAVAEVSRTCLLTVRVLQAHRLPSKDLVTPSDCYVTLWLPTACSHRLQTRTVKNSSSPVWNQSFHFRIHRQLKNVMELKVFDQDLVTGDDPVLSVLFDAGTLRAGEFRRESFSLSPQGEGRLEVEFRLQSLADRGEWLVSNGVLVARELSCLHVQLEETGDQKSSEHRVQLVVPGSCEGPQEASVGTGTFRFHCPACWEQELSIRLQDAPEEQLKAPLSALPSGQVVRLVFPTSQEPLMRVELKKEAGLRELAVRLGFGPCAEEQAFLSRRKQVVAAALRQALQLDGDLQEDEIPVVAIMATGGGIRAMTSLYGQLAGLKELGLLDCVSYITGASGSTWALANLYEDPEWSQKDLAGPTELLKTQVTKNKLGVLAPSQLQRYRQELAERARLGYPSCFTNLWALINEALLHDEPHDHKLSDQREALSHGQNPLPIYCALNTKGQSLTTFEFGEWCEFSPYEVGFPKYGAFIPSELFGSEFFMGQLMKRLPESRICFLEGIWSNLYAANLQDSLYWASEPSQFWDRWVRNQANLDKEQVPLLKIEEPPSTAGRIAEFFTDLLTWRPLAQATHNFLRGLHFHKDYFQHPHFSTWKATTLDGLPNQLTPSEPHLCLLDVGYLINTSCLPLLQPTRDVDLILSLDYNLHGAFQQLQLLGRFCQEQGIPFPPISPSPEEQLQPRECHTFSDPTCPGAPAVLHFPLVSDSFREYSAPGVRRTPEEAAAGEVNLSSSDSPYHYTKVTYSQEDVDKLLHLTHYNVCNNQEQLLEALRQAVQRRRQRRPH
inactive: erlotinib 0.099 | [1] 0.064 | [2] 0.048 | [3] -0.099 | [4] 0.023 | [5] 0.062 | [6] -0.021 | [7] -0.011 | [8] 0.026 | IRAK-1-4 Inhibitor I 0.065 | ibrutinib -0.029 | [9] -0.046 | ralimetinib -0.17 | [10] -0.15 | [11] 0 | [12] -0.047 | [13] -0.149 | [14] 0.34 | [15] -0.005 | [16] -0.052

PIP4K2C (UniProt Q8TBX8)
Sequence of UniProt Q8TBX8 (Q8TBX8 whole entry, looked up): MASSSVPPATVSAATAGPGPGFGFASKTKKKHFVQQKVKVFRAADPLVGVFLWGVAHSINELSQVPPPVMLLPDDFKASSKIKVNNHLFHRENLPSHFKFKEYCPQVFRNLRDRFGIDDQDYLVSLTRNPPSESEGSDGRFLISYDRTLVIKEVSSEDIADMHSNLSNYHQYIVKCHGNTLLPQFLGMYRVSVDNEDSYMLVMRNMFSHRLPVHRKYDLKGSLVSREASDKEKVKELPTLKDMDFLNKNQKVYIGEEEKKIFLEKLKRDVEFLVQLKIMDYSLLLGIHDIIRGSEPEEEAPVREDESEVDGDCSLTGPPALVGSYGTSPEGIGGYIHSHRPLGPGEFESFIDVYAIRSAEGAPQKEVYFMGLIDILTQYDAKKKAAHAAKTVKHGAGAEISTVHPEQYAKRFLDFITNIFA
active: [4] 0.496
inactive: erlotinib 0.104 | [1] -0.289 | [2] 0.033 | [3] 0.004 | [5] 0.137 | [6] 0.127 | [7] 0.231 | [8] -0.055 | IRAK-1-4 Inhibitor I -0.005 | ibrutinib 0.012 | [9] 0.277 | ralimetinib 0.039 | [10] -0.055 | [11] -0.055 | [12] -0.047 | [13] -0.027 | [14] 0.03 | [15] -0.027 | [16] -0.031

PMPCA (UniProt Q10713)
Sequence of UniProt Q10713 (Q10713 whole entry, looked up): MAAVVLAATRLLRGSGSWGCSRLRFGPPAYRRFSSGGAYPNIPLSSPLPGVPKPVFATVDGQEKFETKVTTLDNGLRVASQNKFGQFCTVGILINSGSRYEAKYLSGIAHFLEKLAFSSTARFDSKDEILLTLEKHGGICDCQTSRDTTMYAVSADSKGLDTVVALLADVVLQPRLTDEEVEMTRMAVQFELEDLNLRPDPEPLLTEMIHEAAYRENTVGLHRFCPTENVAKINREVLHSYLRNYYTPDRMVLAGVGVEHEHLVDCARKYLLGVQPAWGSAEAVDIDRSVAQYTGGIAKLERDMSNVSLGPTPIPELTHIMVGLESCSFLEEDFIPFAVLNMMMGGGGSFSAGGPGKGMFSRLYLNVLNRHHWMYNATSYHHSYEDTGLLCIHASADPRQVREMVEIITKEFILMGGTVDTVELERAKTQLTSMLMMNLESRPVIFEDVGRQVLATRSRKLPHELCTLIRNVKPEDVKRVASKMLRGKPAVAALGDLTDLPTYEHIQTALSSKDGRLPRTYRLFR
inactive: erlotinib -0.034 | [1] -0.012 | [2] 0.073 | [3] 0.008 | [4] -0.006 | [5] 0.043 | [6] -0.014 | [7] -0.026 | [8] -0.012 | IRAK-1-4 Inhibitor I 0.007 | ibrutinib -0.052 | [9] -0.023 | ralimetinib 0.006 | [10] -0.038 | [11] -0.047 | [12] -0.043 | [13] -0.041 | [14] 0.033 | [15] -0.036 | [16] 0.015

PNPLA4 (UniProt P41247)
Sequence of UniProt P41247 (P41247 whole entry, looked up): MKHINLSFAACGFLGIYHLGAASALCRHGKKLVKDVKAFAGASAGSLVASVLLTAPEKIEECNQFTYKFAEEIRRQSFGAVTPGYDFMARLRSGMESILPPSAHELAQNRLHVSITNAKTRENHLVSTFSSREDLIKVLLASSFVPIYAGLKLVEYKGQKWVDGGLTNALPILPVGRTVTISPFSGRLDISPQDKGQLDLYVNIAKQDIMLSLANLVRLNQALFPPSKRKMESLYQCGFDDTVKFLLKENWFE
inactive: [1] 0.064 | [3] 0.1 | [5] 0.051 | [6] 0.1 | [7] 0.086 | [8] 0.09 | IRAK-1-4 Inhibitor I -0.001 | ralimetinib 0.14 | [10] -0.099 | [13] -0.116 | [14] -0.052 | [15] 0.046

PPP1R14C (UniProt Q8TAE6)
inactive: [1] 0.018 | [3] -0.092 | [4] -0.05 | [5] 0.001 | [6] 0.021 | [7] 0.052 | [8] -0.02 | IRAK-1-4 Inhibitor I -0.014 | ibrutinib 0.067 | [9] 0.007 | ralimetinib 0.057 | [10] 0.042 | [12] -0.028 | [13] -0.097 | [15] -0.123 | [16] 0.068

PYGO2 (UniProt Q9BRQ0)
inactive: erlotinib -0.047 | [2] 0.045 | [4] -0.039 | [5] 0.115 | [7] 0.012 | [8] 0.049 | IRAK-1-4 Inhibitor I 0.051 | ibrutinib 0.064 | ralimetinib 0.151 | [10] -0.122 | [11] -0.001 | [12] 0.005 | [13] 0.044 | [14] 0.011 | [15] -0.061

POLR2F (UniProt U3KPV3)
inactive: [7] -0.055 | [8] 0.084 | [13] 0.223

PPT2, A0A140T9Y1
inactive: [12] -0.142

PICALM (UniProt H0YCY1)
inactive: erlotinib -0.09 | [2] 0.108 | [11] -0.155

PRG4 (UniProt Q92954)
inactive: [4] -0.296 | [5] -0.027 | IRAK-1-4 Inhibitor I 0.057 | ibrutinib 0.267 | [9] -0.002 | ralimetinib 0.037 | [10] -0.109 | [12] -0.091 | [13] -0.029 | [14] -0.027 | [15] 0.035 | [16] 0.034

POLR2M (UniProt Q6EEV4)
inactive: erlotinib 0.011 | [1] 0.164 | [2] -0.025 | [3] -0.031 | [4] -0.045 | [6] -0.111 | [7] 0.052 | [8] -0.01 | ibrutinib 0.005 | [9] -0.07 | [11] -0.109 | [13] 0.007 | [14] 0.157 | [16] 0.078

PCBP2 (UniProt F8VRH0)
inactive: erlotinib 0.084 | [2] -0.182 | [5] -0.092 | IRAK-1-4 Inhibitor I 0.11 | [9] -0.014 | ralimetinib 0.087 | [10] -0.033 | [11] 0.051 | [12] 0.129 | [14] 0.017 | [15] 0.012 | [16] 0.027

PLXND1 (UniProt Q9Y4D7)
inactive: erlotinib -0.067 | [2] 0.073 | [4] -0.048 | [5] -0.016 | IRAK-1-4 Inhibitor I -0.032 | ibrutinib 0.138 | ralimetinib -0.081 | [10] -0.07 | [11] 0.046 | [12] -0.023 | [13] 0.112 | [14] -0.033 | [15] 0.218

PIP5K1A (UniProt Q99755)
Sequence of UniProt Q99755 (Q99755 whole entry, looked up): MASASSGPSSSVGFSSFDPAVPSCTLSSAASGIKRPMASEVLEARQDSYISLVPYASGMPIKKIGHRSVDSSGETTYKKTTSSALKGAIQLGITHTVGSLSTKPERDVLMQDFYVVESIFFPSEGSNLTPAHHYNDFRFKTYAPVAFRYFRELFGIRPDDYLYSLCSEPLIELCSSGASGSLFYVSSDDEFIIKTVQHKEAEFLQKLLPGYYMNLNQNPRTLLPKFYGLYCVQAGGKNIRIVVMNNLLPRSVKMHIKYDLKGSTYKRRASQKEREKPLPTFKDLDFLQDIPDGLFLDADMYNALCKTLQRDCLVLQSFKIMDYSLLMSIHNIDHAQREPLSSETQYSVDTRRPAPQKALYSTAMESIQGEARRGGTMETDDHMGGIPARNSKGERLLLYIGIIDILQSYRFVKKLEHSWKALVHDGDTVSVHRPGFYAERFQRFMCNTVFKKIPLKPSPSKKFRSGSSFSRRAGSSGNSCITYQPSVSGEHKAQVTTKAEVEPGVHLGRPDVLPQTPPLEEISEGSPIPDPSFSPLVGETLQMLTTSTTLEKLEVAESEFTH
inactive: erlotinib 0.036 | [2] -0.14 | [4] 0.022 | [5] -0.062 | IRAK-1-4 Inhibitor I -0.195 | ibrutinib 0.012 | [9] 0.201 | ralimetinib -0.053 | [10] 0.001 | [11] 0 | [12] 0.056 | [13] -0.127 | [14] 0.105 | [15] 0.02 | [16] -0.053

PPP1R11 (UniProt O60927)
inactive: erlotinib -0.046 | [2] 0.015 | [4] 0.01 | [5] 0.004 | [7] 0 | [8] -0.03 | IRAK-1-4 Inhibitor I 0.132 | ibrutinib -0.037 | [9] 0.058 | ralimetinib 0.062 | [10] -0.021 | [11] -0.024 | [12] 0.1 | [13] 0.052 | [14] 0.059 | [15] -0.037 | [16] -0.01

PCBP2 (UniProt F8W0G4)
inactive: erlotinib -0.117 | [1] -0.36 | [2] -0.007 | [3] -0.102 | [4] 0.022 | [5] 0.005 | [6] -0.236 | [7] -0.241 | [8] 0.079 | IRAK-1-4 Inhibitor I 0.093 | ibrutinib -0.27 | ralimetinib -0.061 | [10] -0.282 | [11] -0.175 | [12] -0.045 | [13] -0.083 | [15] 0.049

PIAS2 (UniProt O75928)
Sequence of UniProt O75928 (O75928 whole entry, looked up): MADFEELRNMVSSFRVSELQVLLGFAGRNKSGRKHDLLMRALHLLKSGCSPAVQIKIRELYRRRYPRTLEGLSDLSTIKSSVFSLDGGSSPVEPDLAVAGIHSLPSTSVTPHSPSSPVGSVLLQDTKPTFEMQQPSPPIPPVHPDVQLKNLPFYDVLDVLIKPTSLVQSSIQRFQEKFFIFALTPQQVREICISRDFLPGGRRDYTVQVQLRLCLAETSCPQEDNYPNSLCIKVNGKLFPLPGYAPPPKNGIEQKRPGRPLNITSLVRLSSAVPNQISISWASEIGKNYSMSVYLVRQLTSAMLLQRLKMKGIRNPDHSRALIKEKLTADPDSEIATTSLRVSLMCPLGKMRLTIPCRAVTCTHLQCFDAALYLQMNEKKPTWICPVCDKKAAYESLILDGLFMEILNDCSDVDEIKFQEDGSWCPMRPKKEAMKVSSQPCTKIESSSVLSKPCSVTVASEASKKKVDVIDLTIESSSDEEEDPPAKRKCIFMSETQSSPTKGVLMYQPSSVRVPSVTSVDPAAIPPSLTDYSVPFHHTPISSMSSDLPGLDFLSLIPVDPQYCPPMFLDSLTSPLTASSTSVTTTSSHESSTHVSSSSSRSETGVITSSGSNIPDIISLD
inactive: erlotinib 0.043 | [1] -0.277 | [2] 0.035 | [3] 0 | [5] 0.019 | [6] 0.039 | [7] 0.037 | [8] -0.002 | IRAK-1-4 Inhibitor I 0.053 | ralimetinib 0.019 | [10] 0.006 | [11] -0.017 | [12] 0.039 | [13] 0.052 | [14] -0.001 | [15] -0.002
